Reference: ChEMBL document CHEMBL1961873, “Compounds: GSK PKIS; Assays: Nanosyn kinase panel” (2012)

Experiments:
[1] = target: T1, 3-phosphoinositide-dependent protein kinase 1 (Homo sapiens) (UniProt O15530); conditions: at 0.1 µM;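 also: values are mean inhibition of PDK1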
T1 sequence (whole entry): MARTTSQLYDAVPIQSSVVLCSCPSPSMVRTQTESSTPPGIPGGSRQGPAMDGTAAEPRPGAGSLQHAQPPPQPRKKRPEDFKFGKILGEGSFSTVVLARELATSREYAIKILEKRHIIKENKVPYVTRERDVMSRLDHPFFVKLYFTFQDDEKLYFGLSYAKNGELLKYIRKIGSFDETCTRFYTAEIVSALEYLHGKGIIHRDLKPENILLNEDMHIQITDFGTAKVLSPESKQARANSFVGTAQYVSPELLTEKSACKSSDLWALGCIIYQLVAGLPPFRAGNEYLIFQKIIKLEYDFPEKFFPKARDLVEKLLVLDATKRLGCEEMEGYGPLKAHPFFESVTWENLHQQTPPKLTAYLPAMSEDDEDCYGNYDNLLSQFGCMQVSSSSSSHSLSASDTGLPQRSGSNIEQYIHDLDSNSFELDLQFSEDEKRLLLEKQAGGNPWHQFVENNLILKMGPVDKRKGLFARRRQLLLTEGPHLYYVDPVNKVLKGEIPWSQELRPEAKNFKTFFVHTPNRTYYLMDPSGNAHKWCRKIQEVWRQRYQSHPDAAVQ

[2] = target: cAMP-dependent protein kinase catalytic subunit alpha (Homo sapiens) (UniProt P17612); conditions: at 0.1 µM
[3] = target: cAMP-dependent protein kinase catalytic subunit alpha (Homo sapiens) (UniProt P17612); conditions: at 1 µM
[4] = target: Protein kinase C alpha type (Homo sapiens) (UniProt P17252); conditions: at 0.1 µM
[5] = target: Protein kinase C alpha type (Homo sapiens) (UniProt P17252); conditions: at 1 µM
[6] = target: Protein kinase C beta type (Homo sapiens) (UniProt P05771); conditions: at 0.1 µM
Chain of Protein kinase C beta type (Homo sapiens) (P05771 2-671 limits assumed): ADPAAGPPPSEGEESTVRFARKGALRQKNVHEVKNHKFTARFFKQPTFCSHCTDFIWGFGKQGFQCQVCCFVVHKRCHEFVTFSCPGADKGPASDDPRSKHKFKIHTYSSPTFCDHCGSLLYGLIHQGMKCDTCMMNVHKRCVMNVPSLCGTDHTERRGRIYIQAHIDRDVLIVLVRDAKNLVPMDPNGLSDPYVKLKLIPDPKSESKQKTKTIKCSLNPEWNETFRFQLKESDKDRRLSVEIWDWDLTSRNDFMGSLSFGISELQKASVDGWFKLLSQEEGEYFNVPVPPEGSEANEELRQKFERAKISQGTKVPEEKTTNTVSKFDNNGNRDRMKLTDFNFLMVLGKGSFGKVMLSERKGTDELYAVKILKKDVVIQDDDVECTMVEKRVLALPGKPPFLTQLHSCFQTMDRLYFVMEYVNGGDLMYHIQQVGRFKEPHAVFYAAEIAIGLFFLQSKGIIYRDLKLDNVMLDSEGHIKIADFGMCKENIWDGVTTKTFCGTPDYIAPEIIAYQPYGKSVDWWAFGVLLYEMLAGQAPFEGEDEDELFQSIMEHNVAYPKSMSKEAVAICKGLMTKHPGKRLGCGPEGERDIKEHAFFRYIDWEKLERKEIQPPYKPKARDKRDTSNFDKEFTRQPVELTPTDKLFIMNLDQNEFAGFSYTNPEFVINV

[7] = target: Protein kinase C beta type (Homo sapiens) (UniProt P05771); conditions: at 1 µM
[8] = target: Protein kinase C eta type (Homo sapiens) (UniProt P24723); conditions: at 0.1 µM
Chain of Protein kinase C eta type (Homo sapiens) (P24723 whole entry): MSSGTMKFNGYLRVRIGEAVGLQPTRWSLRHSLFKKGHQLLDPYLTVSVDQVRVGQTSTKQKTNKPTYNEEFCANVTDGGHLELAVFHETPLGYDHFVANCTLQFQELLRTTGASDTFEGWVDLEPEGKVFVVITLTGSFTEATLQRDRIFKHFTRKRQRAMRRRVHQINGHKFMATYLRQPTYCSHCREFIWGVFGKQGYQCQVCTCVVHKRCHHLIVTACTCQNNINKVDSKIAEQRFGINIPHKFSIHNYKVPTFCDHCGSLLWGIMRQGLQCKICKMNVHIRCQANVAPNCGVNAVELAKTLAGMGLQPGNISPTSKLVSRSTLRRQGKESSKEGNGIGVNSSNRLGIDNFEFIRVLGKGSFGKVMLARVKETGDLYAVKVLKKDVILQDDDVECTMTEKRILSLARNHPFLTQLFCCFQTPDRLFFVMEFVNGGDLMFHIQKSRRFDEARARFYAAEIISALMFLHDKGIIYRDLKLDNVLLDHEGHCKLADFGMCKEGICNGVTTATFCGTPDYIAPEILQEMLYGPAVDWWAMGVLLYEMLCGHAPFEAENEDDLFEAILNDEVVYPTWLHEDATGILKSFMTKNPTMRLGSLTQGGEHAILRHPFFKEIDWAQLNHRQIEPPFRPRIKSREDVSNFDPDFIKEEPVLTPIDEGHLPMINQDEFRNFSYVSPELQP

[9] = target: Protein kinase C eta type (Homo sapiens) (UniProt P24723); conditions: at 1 µM
[10] = target: Protein kinase C gamma type (Homo sapiens) (UniProt P05129); conditions: at 0.1 µM;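 also: values are mean percent inhibition of PKC gamma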

Row | Structure (SMILES) | inhibition [1] [%] | inhibition [2] [%] | inhibition [3] [%] | inhibition [4] [%] | inhibition [5] [%] | inhibition [6] [%] | inhibition [7] [%] | inhibition [8] [%] | inhibition [9] [%] | inhibition [10] [%]
1 | COC(=O)Nc1nc2cc(Oc3ccc(NC(=O)Nc4cccc(Br)c4)cc3)ccc2[nH]1 | 3.36 | 1.25 | 1.19 | 1.04 | 1.61 | -0.97 | 2.4 | -0.37 | 4.28 | -0.79
2 | CS(=O)(=O)Nc1cccc(-c2ccc3c(NC(=O)C4CC4)n[nH]c3c2)c1 | -0.34 | 0.91 | 1.02 | 0.79 | 1.61 | -1.18 | -0.16 | 1.82 | 3.34 | 1.6
3 | CN(c1ccc(NC(=O)Nc2ccc(OC(F)(F)F)cc2)cc1)c1ccnc(Nc2cccc(S(N)(=O)=O)c2)n1 | 0.37 | 1.4 | 2.04 | 0.02 | 0.85 | 0.45 | 0.52 | 0.81 | -0.51 | 2.48
4 | Cc1cc(Cl)cc2c1NC(=O)C2=NNc1ccc(S(N)(=O)=O)cc1 | 0.95 | 1.21 | 1.37 | 0.07 | -0.61 | 0.78 | 2.56 | -0.95 | 2.95 | 0.4
5 | Cc1nc(-c2ccccc2)n2nc(NCCCN3CCOCC3)ncc12 | 2.52 | 2.1 | 2.12 | -0.23 | 0.9 | -0.19 | 0.04 | 0.77 | 4.23 | 2.71
6 | Cc1cc(O)cc(C)c1/C=C/c1cncc(C(=O)N(C)C)c1 | 4.18 | 1.98 | 0.93 | 0.28 | 1.71 | 0.67 | 1.26 | 3 | 4.61 | 1.75
7 | NS(=O)(=O)c1ccc(Nc2cc(-c3cccc(O)c3)n[nH]2)cc1 | 1.78 | 3 | 2.6 | 1.01 | 1.85 | -3.34 | 1.78 | 3.19 | 2.17 | 2.3
8 | CC(C)c1ccc(Nc2nccc(-c3cnn4ncccc34)n2)cc1 | 2.46 | 1.64 | 1.72 | 0.38 | 6.9 | 0.55 | 1.57 | 1.03 | 3.89 | 1.93
9 | CCS(=O)(=O)c1ccc(OC)c(Nc2ncc(-c3cccc(OC)c3)o2)c1 | 1.14 | 1.07 | 1.26 | 1.39 | 5.21 | 0.07 | -1.05 | -0.85 | 1.66 | 2.11
10 | c1ccc(Nc2ncc(-c3ccccc3)o2)cc1 | 4.59 | 2.19 | 3.41 | 1.37 | 2.47 | -0.26 | -0.49 | 2.48 | 5.31 | 2.57
11 | c1ccc(Cc2nc3ccc(Nc4ncnc5ccccc45)cc3[nH]2)cc1 | 0.78 | 1.15 | 2.76 | 1.22 | 4.52 | 1.26 | 1.59 | 2.55 | 2.75 | 1.69
12 | COc1ccc(-c2nn3ncccc3c2-c2ccnc(Nc3cccc(C(F)(F)F)c3)n2)cc1 | -0.15 | 2.04 | 2.61 | 0.27 | 1.31 | 1.46 | 2.39 | 0.87 | 0.72 | 2.97
13 | N#Cc1cccc(Nc2nccc(-c3cnn4ncccc34)n2)c1 | 2.83 | 2.6 | 12.8 | 26.2 | 72.8 | 2.69 | 20 | 7.07 | 31.9 | 6.2
14 | ON=C1CCc2cc(-c3nc(C4CCNCC4)[nH]c3-c3ccncc3)ccc21 | -0.07 | 1.54 | 18.8 | 1.13 | 2.47 | -0.12 | 11.1 | -0.55 | 2.63 | -1.91
15 | [O-][S+]1CCN(Cc2ccc(-c3ccc4ncnc(Nc5ccc(OCc6ccccc6)c(Cl)c5)c4c3)o2)CC1 | 0.06 | 2.94 | 7.99 | 0.05 | 0.88 | 0.56 | 0.65 | 1.86 | 2.18 | -0.93
16 | Nc1nccc(C#Cc2cncnc2Nc2ccc(OCc3cccc(F)c3)c(Cl)c2)n1 | 2.4 | 1.49 | 2.74 | 1.36 | 1.81 | 2.69 | 2.19 | 2.81 | -0.12 | 5
